Laboratory results as given in PubChem BioAssay (NCI).
About 83,000 compounds went through this panel and 20% of them were active in at least one assay; those are over-represented in the sample as a whole.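 Compound tested at a single concentration for 48 hours in 96-well plates; a percent growth value below 10 was scored as active.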 A number with no mark means an inactive call. Active and inactive are the calls of the source.

Key:
Experiment in all cases: NCI-60 one-dose screen, 48 h (100 = growth as untreated, 0 = no growth, -100 = all killed)
Details in all cases: 10 µM unless noted
NCI-H23 lung = system: NCI-H23 lung
NCI-H226 lung = system: NCI-H226 lung
NCI-H322M lung = system: NCI-H322M lung
HOP-62 NSCLC = system: HOP-62 NSCLC
NCI-H460 lung = system: NCI-H460 lung
HOP-92 NSCLC = system: HOP-92 NSCLC
NCI-H522 lung = system: NCI-H522 lung
A549/ATCC NSCLC = system: A549/ATCC NSCLC
COLO 205 colon = system: COLO 205 colon
786-0 renal = system: 786-0 renal

Structure (SMILES) | growth (NCI-H23 lung) | growth (NCI-H226 lung) | growth (NCI-H322M lung) | growth (HOP-62 NSCLC) | growth (NCI-H460 lung) | growth (HOP-92 NSCLC) | growth (NCI-H522 lung) | growth (A549/ATCC NSCLC) | growth (COLO 205 colon) | growth (786-0 renal)
Cc1[nH]n(C(=O)c2ccncc2)c(=O)c1N=Nc1ccc(O)c(C(=O)O)c1 | 106% | 86.3% | 91.3% | -3.17% (active) | 114% | 62.7% | 104% | 21.9% | 113% | –
COc1cccc(/C=N/N=C(N)N)c1 | 103% | 98.3% | 114% | 104% | 111% | 91.1% | 97.4% | – | 109% | 117%
CCCCCCCCCCCC1=NC(C)(C)CN1C(C)(C)CO | 59.5% | 94.8% | 92.6% | 60.4% | 28.2% | 28.7% | 47.5% | 68.8% | -81.4% (active) | 71.6%
COc1cccc2nc(Nc3cccc(NC(=O)c4ccc(N5CCN(C)CC5)c(C(F)(F)F)c4)c3)ccc12 | 62.6% | 43.2% | 42.6% | 18.2% | -9.94% (active) | 13% | -14.2% (active) | – | -59.2% (active) | -57.8% (active)
NCCCOc1cc2ccccc2cc1C(=O)NCCCOc1cc2ccccc2cc1C(=O)Nc1ccc(Cl)cc1O | -67.6% (active) | -85.8% (active) | -51.9% (active) | -100% (active) | -72.3% (active) | -75.9% (active) | -65.1% (active) | – | -54.1% (active) | -82.4% (active)
Cc1ccccc1N1C(c2ccccc2)=NNC12C=CC(=O)c1c(O)cccc12 (stereo not drawn) | 31.4% | 87.8% | 99.1% | 31.1% | 89.6% | 137% | 54.6% | 68.1% | 95.7% | –
O=C(/C=C/c1cc([N+](=O)[O-])ccc1Cl)c1ccccc1 | 87.6% | 86.5% | 88.1% | 103% | 97.6% | 73.7% | 82.9% | 91.5% | 109% | 78.4%
CCc1oc2ccccc2c1C(=O)c1cc(I)c(O)c(I)c1 | 58.5% | 74.8% | 98.3% | 108% | 21.6% | 53.2% | 30% | 40.3% | 104% | 62%
CCCCCc1c(C)[nH]c(/C=C2\N=C(c3ccc[nH]3)C=C2CC)c1C | -81% (active) | -92.3% (active) | -90.2% (active) | -72.2% (active) | -73.3% (active) | -91.8% (active) | -88.8% (active) | – | -87.7% (active) | -93.6% (active)
CC(C)CC(NC(=O)OCC1c2ccccc2-c2ccccc21)C(=O)O (stereo not drawn) | 101% | 102% | 101% | 103% | 115% | 96.2% | 96.6% | – | 111% | 98%
COc1cccc(OCC(O)CN2CCN(c3ccccc3)CC2)c1 (stereo not drawn) | 106% | 106% | 129% | 103% | 114% | 129% | 80.3% | 114% | 138% | 104%
